The structures appear in SMILES notation. The panel holds about 83,000 compounds, 20% with a hit somewhere; the sample as a whole holds those more often.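 The test compound was applied at a single concentration to cells in 96-well plates for 48 hours, and percent growth was recorded.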 A number with no mark means an inactive call. Active and inactive are the calls of the source. Rule for the calls: active = growth percent below 10; inactive = the rest.

The values that follow come from PubChem BioAssay (NCI).

In the assay the test system is HL-60(TB) leukemia. In words: NCI-60 one-dose screen, 48 h (100 = growth as untreated, 0 = no growth, -100 = all killed). To be noted: 10 µM unless noted.
Consider `O=C(CSc1nc2ccc([N+](=O)[O-])cc2[nH]1)Nc1ccc([N+](=O)[O-])cc1`, for which the growth was 12.7%. Then `COC1CC(N)C2OC(c3ccccc3)OCC2O1` (stereo not given), with 102%; and `Nc1ccc(-c2ccc(N)c(S(=O)(=O)O)c2)cc1S(=O)(=O)O`, with 91.4%. In the case of `COc1ccc2nc3cc(Cl)ccc3c(Nc3ccc(O)cc3)c2c1`, the growth was 44.2%. With `O=C(Nc1ccc(Oc2ccc(NC(=O)Nc3ccccc3Cl)cc2)cc1)Nc1ccccc1Cl`, the growth was 51.7%. Then `COc1ccc(CN2c3ccccc3Sc3ccccc32)c(F)c1`, with -27% (active); and `CCCCCCCCCCCCN1C(C)=CS/C1=C\C=C\c1scc(C)[n+]1CCCCCCCCCCCC`, with -32.3% (active); and `COc1ccc2[nH]c(O)c(/C=c3/cc4c(c(-c5cc(OC)c(OC)c(OC)c5)n3)=Nc3ccccc3-4)c2c1`, with 58.8%. Then `C/C(O)=C(/C=N/C(=S)Nc1ccccc1)C(=O)Nc1ccccc1C`, with 94.7%; and `CSc1nc(-c2ccc(O)cc2O)c2c(=O)[nH]c(Nc3ccc(S(=O)(=O)Nc4nc(C)cc(C)n4)cc3)nc2n1`, with 114%. Then `O=C(Nc1ccc(-n2cc(-c3ccncc3)c(-c3ccc(O)c(Cl)c3)n2)cc1)c1ccc(Cl)c(Cl)c1`, with 14.7%; and `NC(=O)c1c(Nc2ccccc2)nn2cc(-c3nc4ccccc4s3)c(N)nc12`, with 101%; and `O=C(Nc1ccc(Cl)cn1)C1(c2ccccc2)CCCCC1`, with 51.5%.

Regarding `COc1ccc(/C=C/C(=O)OCC(=O)NNC(=O)c2ccccc2)cc1OC`, the growth was 72.2%. `COc1cc(-c2nc(SCCC(C)C)nc(Nc3ccccc3)c2C#N)cc(OC)c1OC`: the growth is 83.9%. In the case of `COc1cc(CN(c2ccc(C)cc2)C2OC(=O)c3ccccc32)cc(OC)c1OC` (stereo not given), the growth was -30.4% (active). For `COc1ccc(NC(=O)c2nc(-c3cc(OC)c(OC)c(OC)c3)n(-c3cccc4ccccc34)n2)cc1OC` the value was 10%. As for `Nc1ccc(CC[C@H]2CCC/C=C/[C@@H]3C[C@H](O)C[C@H]3[C@H](O)/C=C/C(=O)O2)cc1`, the growth is -8.51% (active). Then `Cc1cccc(-c2cn3ccnc3c(-c3ccc4ncn(Cc5ccccc5)c4c3)n2)c1`, with 81.8%. On to `CC1=NC2=Nn3c(c4cnn(-c5ccccc5)c4n/c3=N\N)NN2C(c2ccccc2)=C1`, for which the growth is 106%.

On to `CCN(CC)CCN1CC(O)=C(c2nc(-c3ccc(Cl)cc3)cs2)C1=N`, for which the growth was -33.7% (active).

For the molecule `Clc1ccc(Nc2nc(Nc3ccccc3)nc(Nc3ccc(-c4cc(-c5ccc(Cl)cc5)on4)cc3)n2)cc1`, the growth is 55.3%. For `O=C(Nc1ccc(C2=NCCCN2)cc1)c1ccc(C(=O)Nc2ccc(C3=NCCCN3)cc2)nc1` the value was 79%; for `C=C1C(=O)O[C@H]2[C@H]1CC/C(CNC(=O)/C1=C/CC[C@@]3(C)O[C@H]3[C@H]3OC(=O)C(=C)[C@@H]3CC1)=C\CC[C@@]1(C)O[C@@H]21`, 57.4%. For `COc1cc(-c2nn(-c3cccc(NC(=O)NCCNS(=O)(=O)c4ccc(Cl)cc4)c3)cc2-c2ccncc2)ccc1Cl` the value was 1.37% (active).
